S1P4 antag: human S1P4 receptor antagonism; S1P4-expressing cells, antagonist mode, reporter read-out; 0.26% of 220,000 active; inhibition, % at 4.98 µM; AID 1510; O95977; in the data active = inhibition above about 29%;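 also: 0% = wells stimulated with agonist and 100% = vehicle wells without agonist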
Target sequence (O95977 whole entry, looked up): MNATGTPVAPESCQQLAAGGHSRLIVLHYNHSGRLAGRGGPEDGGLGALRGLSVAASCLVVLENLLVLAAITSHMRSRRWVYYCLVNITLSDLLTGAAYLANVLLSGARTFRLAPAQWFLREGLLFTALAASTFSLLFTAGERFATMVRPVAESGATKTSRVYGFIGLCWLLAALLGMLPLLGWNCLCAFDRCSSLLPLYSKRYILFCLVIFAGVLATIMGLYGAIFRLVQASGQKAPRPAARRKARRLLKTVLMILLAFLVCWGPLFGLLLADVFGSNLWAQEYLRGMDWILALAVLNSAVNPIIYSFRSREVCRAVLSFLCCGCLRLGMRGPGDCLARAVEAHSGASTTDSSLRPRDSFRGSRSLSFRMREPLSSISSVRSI
S1P3 antag: blocks the human S1P3 receptor. Q99500. CHO S1P3 NFAT-BLA reporter, FRET fluorescence, antagonist mode. inhibition, % at 4.98 µM. 0.27% of 170,000 active;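 active = inhibition above the plate cutoff, the mean inhibition of test wells on that plate plus 3 SD, cut at about 28% in these data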;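 also: cells challenged with S1P at its EC80 of 0.8 µM; blue over green emission ratio from cleaved BLA substrate after 4 h stimulation; 0% = S1P-stimulated wells and 100% = unstimulated DMSO-only wells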
EP2 mod: EP2 receptor (human) modulation; induction, % at 25 µM; 0.83% of 260,000 active; EP2-expressing cells, cAMP HTRF FRET, PGE2 co-stimulation;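 active = compounds whose cAMP rise, as percent of the full-agonist control response, exceeds 60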;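 also: rat C6 glioma line stably carrying human EP2 under a CMV promoter; the protocol text gives 20 µM as final concentration; 100% = response of wells given 1 µM PGE2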
S1P4 ag: activates the human S1P4 receptor. S1P4-expressing cell line, agonist reporter assay. activation, % at 4.98 µM. 0.35% of 220,000 active; in the data active = activation above about 11%;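 also: 0% = DMSO vehicle and 100% = reference agonist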
INS promoter inh: TRM-6 insulin promoter activity inhibition; TRM-6 cells (human fetal islet line), insulin promoter-eGFP reporter, imaging; reporter expression induced with tamoxifen; inhibition, % at 2 µM; 0.9% of 130,000 active;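 active = inhibition above the mean plus 3 SD, with well images judged a real hit on visual review, cut at about 60% in these data, passing the limit was not always enough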
EP2 antag: EP2 receptor (human) inhibition | P43116 | C6 glioma cells expressing human EP2, cAMP TR-FRET; cells stimulated with saturating PGE2 | inhibition, % at 25 µM | 0.52% of 260,000 active | AID 1422;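 active = percent inhibition above 40 after rounding to a whole number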;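 also: rat C6 glioma host cells with rolipram phosphodiesterase inhibitor present; the protocol text gives 20 µM as final concentration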
Active calls of the source: *; · = no result given. Hits are enriched below; roughly 2.4% of the tested compounds scored in any of these assays.

SMILES | S1P4 antag | S1P3 antag | EP2 mod | S1P4 ag | INS promoter inh | EP2 antag
COc1ccc(CCN2C(=O)C(Oc3ccccc3C)C2c2ccc3c(c2)OCO3)cc1 (stereo unspecified) | -24.3 | 16.6 | 30.1 | 2.6 | -69.7 | 3.8
CSc1nc(-c2ccc(Cl)cc2)nn1C(=O)c1ccccc1 | -24.4 | -13.9 | 41.1 | 2.1 | 79.4* | 9.0
Oc1ccc(-c2csc(-c3ccccc3)n2)c(O)c1 | · | · | -141.7 | · | · | 48.4*
CN1CCN(C(=S)NC(=O)c2ccc(C(C)(C)C)cc2)CC1 | -7.0 | -5.2 | 5.4 | -1.1 | 66.7* | 11.9
NNC(=O)CCc1ccc(S(=O)(=O)N2CCOCC2)cc1 | 9.3 | -14.2 | 13.6 | 0.4 | 81.2* | 4.9
O=C(CSc1nc(Cc2ccccc2)nc2ccccc12)NCc1cccs1 | · | · | 30.0 | · | · | 7.0
CC(C)(C)NC(=O)c1ccccc1NC(=O)c1cccs1 | · | · | 17.0 | · | · | 21.7
Cc1ccc(C)n1-n1c(C)nc2sc(-c3ccccc3)cc2c1=O | 7.6 | 54.8* | 5.5 | -2.8 | -19.4 | 19.3
CC(C)(Sc1cc(C(C)(C)C)c(O)c(C(C)(C)C)c1)Sc1cc(C(C)(C)C)c(O)c(C(C)(C)C)c1 | -18.6 | -4.0 | -5.5 | 49.1* | 52.4 | 11.7
CCOC(=O)c1c(-c2ccc(OCC)cc2)csc1NC(=O)CC | · | · | 67.1* | · | · | 6.8
COc1ccc(C(=O)C2CCCN(C(=O)CCc3c(C)noc3C)C2)cc1 (stereo unspecified) | · | · | -14.6 | · | · | 3.9
S=c1nc(-c2cc(Cl)ccc2Cl)[nH][nH]1 | -10.1 | -0.6 | 57.9 | -0.4 | · | 40.9*
COc1nc(C)nc(C)c1Oc1ccc(Cl)cc1Cl | 2.3 | -15.0 | 64.7* | 0.7 | · | 2.2
CCN(CC)CC[n+]1ccc2c(C)c3[nH]c4ccccc4c3c(C)c2c1 | · | · | -41.5 | · | · | 58.2*
CC1=C(C#N)c2nc(N)c(C#N)c(C)c2/C1=C\c1ccc(Cl)s1 | · | · | -75.0 | · | · | 14.0
O=C(Nc1ccc(N2CCCC2)c(Cl)c1)c1ccc([N+](=O)[O-])o1 | 89.7* | -0.7 | -34.9 | -1.9 | · | 9.3
CCCc1c(C)nc(N)c(C#N)c1-c1ccccc1 | · | · | 3.3 | · | · | 6.0
CCOC(=O)N1CCN(C(=O)CN(c2ccc3c(c2)OCO3)S(C)(=O)=O)CC1 | 1.8 | -26.4 | -0.8 | 0.0 | 79.0* | 12.3
COc1ccccc1OCC(=O)Nc1ccc(O)cc1C(=O)O | -6.8 | -1.5 | 4.0 | -1.4 | 18.6 | 7.6
Cc1nnc(NC(=O)c2c(O)c3ccccc3n(C)c2=O)s1 | · | · | -10.7 | · | · | 6.0
CC(C)C1=C[C@@]23CC[C@@H]4[C@](C)(CCC[C@@]4(C)C(=O)O)[C@@H]2C[C@@H]1[C@H](C(=O)O)[C@@H]3C(=O)O | · | · | 4.6 | · | · | 49.8*
Cc1ccc(S(=O)(=O)Oc2ccc(C)cc2/C=N/N=C2\NC(=O)C(C)S2)cc1 (stereo unspecified) | -2.2 | · | 14.6 | -1.2 | 79.0* | 9.1
Cc1cc(Nc2ccc(N=Nc3ccc(O)c4ncccc34)cc2)nc(C)n1 | · | · | 17.0 | · | · | 45.4*
COc1cc(/C=C2\SC(=Nc3ccccc3)N(CCc3c[nH]c4ccccc34)C2=O)ccc1OC(C)C(=O)O (stereo unspecified) | -14.7 | 7.2 | -12.6 | 0.5 | -6.7 | 7.5
CC1CC2=C(C(=O)O1)C(c1ccccc1)Nc1ccccc1N2 (stereo unspecified) | -9.3 | -5.2 | -14.5 | -3.9 | 14.7 | 3.4
SMILES | S1P4 antag | S1P3 antag | EP2 mod | S1P4 ag | INS promoter inh | EP2 antag
O=C(NCCCn1ccnc1)c1cc([N+](=O)[O-])cc([N+](=O)[O-])c1 | -14.8 | 1.4 | 37.5 | -0.6 | 73.3* | 3.9
COc1ccc(C2=NN(Cc3c(F)cccc3Cl)C(=O)CC2)cc1 | 14.5 | -3.7 | 63.4* | -0.6 | · | 8.6
Cc1cccc(NC(=O)c2ccccc2NC(=O)CCC(=O)O)c1 | -7.1 | -7.5 | 3.0 | 1.2 | 78.6* | 6.4
CCN1CCN(C(=O)C(C)Sc2nc(-c3ccccc3)cc(C(F)(F)F)n2)CC1 (stereo unspecified) | · | · | 19.8 | · | · | 14.2
CC(C)(C)n1nnnc1C(c1cccs1)N(Cc1cccnc1)Cc1ccco1 (stereo unspecified) | -1.1 | · | 24.3 | 0.5 | -28.9 | 3.5
COc1ccc(NC(=S)Nc2cnc3ccccc3c2)c(OC)c1 | -10.0 | -1.2 | -64.1 | 0.1 | 42.1 | 43.9*
Cc1ccc2nc(NCc3ccco3)c(C=NCc3ccco3)c(=O)n2c1 | 0.2 | 7.0 | 63.2* | 1.8 | · | 7.6
CCOc1ccc2[nH]c(=O)c(Cc3ccccc3)c(O)c2c1 | · | · | 12.0 | · | · | 6.5
CCS(=O)(=O)c1cc([N+](=O)[O-])c(Br)s1 | · | · | -118.7 | · | · | 74.2*
Cc1ccc(-c2cc(C(=O)O)c3cc(Br)ccc3n2)o1 | -5.5 | -7.8 | 23.2 | 0.2 | 58.1 | 15.5
Cc1cc2cc(CN(Cc3cccnc3)C(=S)NCCCN(C)C)c(=O)[nH]c2cc1C | · | · | -64.1 | · | · | 24.2
O=C1C(N2CCOCC2)=C(n2nnc3ccccc32)C(=O)c2ccccc21 | -2.0 | · | -2.6 | -1.0 | 10.3 | 40.0*
C=CCn1c(SCC(=O)NCc2ccc3c(c2)OCO3)nnc1-c1cccnc1 | 2.9 | 0.7 | 5.6 | 0.7 | 76.5* | 2.6
CCC(NC(=O)NCc1ccc2c(c1)OCO2)(C(F)(F)F)C(F)(F)F | -17.8 | -2.6 | 6.4 | 0.5 | 58.8 | 3.8
Cn1nccc1CNC(=O)c1c(Cl)cnn1C | -17.7 | -9.4 | 18.2 | -0.4 | 72.7* | 4.2
CCOC(=O)CSc1nc(C)c2ccccc2n1 | 7.8 | · | 18.6 | 1.0 | 78.6* | 9.8
C[C@@H]1C[C@H](C)CN(S(=O)(=O)c2cc(Cl)c(Oc3ccc([N+](=O)[O-])cc3Cl)c(Cl)c2)C1 | · | · | 13.4 | · | · | 43.9*
O=C1NC(=O)N(C2CCCCC2)C(=O)/C1=C\c1ccc2c(c1)OCO2 | · | · | -16.4 | · | · | 7.7
Cc1cc(C)c2c(=O)[nH]c(SCC(=O)NCc3ccccc3)nc2n1 | 7.2 | · | 3.4 | -1.5 | 17.9 | 5.9
O=C(Nc1ccc(-c2nc3ccccc3s2)c(Cl)c1)c1cccnc1 | · | · | -79.3 | · | · | 12.9
CN(C)c1ncc(S(=O)(=O)c2ccccc2)c(N)n1 | -15.2 | -7.2 | 27.6 | 1.6 | 33.3 | 9.6
CCOC(=O)c1c(-c2ccc(C)c(C)c2)csc1NC(=O)COC | · | · | 92.9* | · | · | 9.0
O=C(N[C@@H](Cc1ccccc1)C(=O)OCc1ccccc1)c1nc[nH]c1C(=O)N1CCN(c2ccccc2)CC1 | · | · | -1.1 | · | · | 14.0
CC(C)(C)N(Cc1ccccc1)C(=O)c1ccc(Cl)cc1[N+](=O)[O-] | -7.8 | 2.0 | 62.7* | 1.6 | · | 0.5
N/C(=N/O)c1cn([C@H]2O[C@@H](CO)[C@H](O)[C@H]2O)c2ncnc(NO)c12 | · | · | 24.5 | · | · | 47.0*

High-throughput results deposited in PubChem by several laboratories.
